Screening results: PubChem, National Center for Advancing Translational Sciences (NCATS)
This is a sample that favours compounds with a hit; in the whole collection about 0.33% have one here.
PKM2 activator = PKM2 (human) enzyme activation | P14618 | purified PKM2, Kinase-Glo ATP luminescence, activation; response scale: 0% is enzyme alone, no compound | Potency, µM (highest dose often 57.5 µM), actives largely listed as activators | actives 0.34% (n = 260,000) | AID 1631; further: nearly all actives have a fitted effect of over 55% in size
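ATP formation by purified human PK-M2, quantified via coupled luciferase luminescence after 1 h at room temperature with 0.1 mM ADP and 0.5 mM PEP final.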
S-ASM inh = human S-ASM enzyme inhibition | P17405 | placental ASM, HMU-PC fluorogenic substrate, 60 min | Potency, µM (doses to about 57.5 µM), usual class: inhibitors | actives 0.006% (n = 340,000) | AID 504937
Target sequence (P17405 47-631 limits assumed): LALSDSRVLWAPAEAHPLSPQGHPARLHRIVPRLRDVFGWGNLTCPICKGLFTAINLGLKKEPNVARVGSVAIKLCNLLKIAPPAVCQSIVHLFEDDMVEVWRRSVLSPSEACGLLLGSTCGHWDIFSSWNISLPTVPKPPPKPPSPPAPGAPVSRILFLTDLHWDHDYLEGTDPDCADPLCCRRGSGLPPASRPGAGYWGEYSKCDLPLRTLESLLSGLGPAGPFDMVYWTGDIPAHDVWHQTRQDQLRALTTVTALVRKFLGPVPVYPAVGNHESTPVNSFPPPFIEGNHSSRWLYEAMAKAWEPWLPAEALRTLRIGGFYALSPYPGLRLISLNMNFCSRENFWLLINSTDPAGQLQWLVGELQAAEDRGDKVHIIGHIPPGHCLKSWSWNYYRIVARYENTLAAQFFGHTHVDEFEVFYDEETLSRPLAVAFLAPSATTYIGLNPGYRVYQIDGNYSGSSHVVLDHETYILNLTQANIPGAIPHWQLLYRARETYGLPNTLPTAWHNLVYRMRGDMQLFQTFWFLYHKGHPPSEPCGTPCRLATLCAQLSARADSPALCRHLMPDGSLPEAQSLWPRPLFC
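HMU-PC0 cleavage (9 uM final) by human placental ASM, 60 min at 37 °C following 10 min compound exposure at RT; stopped at pH 10, fluorescence Ex 386/Em 447 nm.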
IL2 activator = activates IL-2 in a cell-based reporter assay; activation, % (series mostly up to about 46 µM); IL-2 activation reporter assay, cell-based qHTS; stimulated with anti-CD3/CD4/CD28 beads; in transgenic mouse T cells; AID 652025; actives 0.065% (n = 360,000); in the data active means activation above about 50%; inconclusive means mostly about 30% to 49%
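Unstimulated transgenic mouse T cells preincubated 60 min with compound, then stimulated with anti-CD3/anti-CD4-coated beads plus anti-CD28 for 18 h at 37 degrees C. IL-2 response read as EGFP and DsRed fluorescence by plate cytometry.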
Numbers stand for hits. Unless noted, the call rests on the fitted dose curve; in most records, active means well fitted curve in the direction sought with a large enough effect; inconclusive means small, poorly fitted or top-dose-only effect, or another doubt; inactive means no such curve, though single readings can be large; an effect the other way counts as inactive or inconclusive.

O=C(N/N=C/c1ccc(Sc2nc3ccccc3s2)c([N+](=O)[O-])c1)c1ccccn1 was read as PKM2 activator inactive, S-ASM inh inactive and IL2 activator inactive.
For O=C(CS(=O)(=O)c1ccccc1)Nc1ccccn1 the results were PKM2 activator inactive, S-ASM inh inactive and IL2 activator inactive.
COC(=O)C1=C(C)OC(N)=C(C#N)C1c1ccco1 (centres undefined) was read as PKM2 activator inactive, S-ASM inh inactive and IL2 activator inactive.
`CC(=O)C1=C(C)NC(SCc2cccc([N+](=O)[O-])c2)=C(C#N)C1c1ccco1` (centres undefined) gave PKM2 activator 7.9µM, S-ASM inh inactive and IL2 activator inactive.
O=C/C(=C\Nc1ccc(Cl)cn1)c1nc2ccccc2o1 was read as PKM2 activator inactive, S-ASM inh inactive and IL2 activator inactive.
Cc1ccc(/C=C2/NC(=O)N(c3ccccc3)C2=O)o1 was read as PKM2 activator inconclusive, S-ASM inh inactive and IL2 activator inactive.
For COCCNS(=O)(=O)c1ccc2c(c1)Cc1cc(S(=O)(=O)NCCOC)ccc1-2 the results were PKM2 activator inactive, S-ASM inh inactive and IL2 activator inactive.
For CCN(CC)CCCNc1ccc2ncn3c4ccc(O)cc4c(=O)c1c23 the results were S-ASM inh inactive and IL2 activator 123.5.
For Cc1cc2oc(=O)sc2cc1NS(=O)(=O)c1cccc2cccnc12 the results were PKM2 activator 31.6µM, S-ASM inh inactive and IL2 activator inactive.
For COc1cccc(C(=O)Nc2ccc(NC(=O)C3CC3)nc2)c1 the results were PKM2 activator inactive, S-ASM inh inactive and IL2 activator inactive.
Screening O=C(Nc1cccc(S(=O)(=O)N2CCCCC2)c1)c1ccc([N+](=O)[O-])o1 returned PKM2 activator inactive, S-ASM inh inactive and IL2 activator inactive.
For CCOc1ccc(NC(=O)C(Cc2ccccc2)N2C(=O)c3cccc4cccc(c34)C2=O)cc1 (centres undefined) the results were PKM2 activator inactive, S-ASM inh inactive and IL2 activator 96.9.
For CCCOc1ccc(C(=O)NCc2ccco2)cc1 the results were PKM2 activator inactive, S-ASM inh inactive and IL2 activator inactive.
For Cc1ccc(S(=O)(=O)Nc2ccc3c(c2)n(C)c(=O)n3C)cc1 the results were PKM2 activator inactive, S-ASM inh inactive and IL2 activator inactive.
For CCN(CC(=O)NCc1ccc(F)cc1)C(=O)/C=C/c1cccs1 the results were PKM2 activator inactive, S-ASM inh inactive and IL2 activator inactive.
Cc1cc(=O)n2nc(-c3ccccc3)sc2n1 was read as PKM2 activator inactive, S-ASM inh inactive and IL2 activator inactive.
CC(=O)C[C@@H](O)CC(=O)[C@H]1OC(=O)CCCCCCCCc2ccccc21 was read as S-ASM inh inactive and IL2 activator inactive.
`Cc1ccc(S(=O)(=O)N2CCCC2)cc1[N+](=O)[O-]` gave PKM2 activator inactive, S-ASM inh inactive and IL2 activator inactive.
Screening O=C(Cc1ccccc1)NC1CCN(S(=O)(=O)c2cccc(F)c2)CC1 returned PKM2 activator 28.2µM, S-ASM inh inactive and IL2 activator inactive.
For COc1ccc(/C=N\NC(=O)c2ccccc2F)cc1COc1ccc(F)cc1 the results were PKM2 activator inactive, S-ASM inh inactive and IL2 activator inactive.
`CCOc1ccc(C(=O)NC2CC(C)(C)NC(C)(C)C2)cc1` gave PKM2 activator inactive, S-ASM inh inactive and IL2 activator inactive.
For Cn1c(=O)c(=O)n(C)c2cc(S(=O)(=O)N3CCN(c4ccccc4F)CC3)ccc21 the results were PKM2 activator inactive, S-ASM inh inactive and IL2 activator inactive.
COc1ccc(CN2CCc3ccccc3C2)c(OC)c1 was read as PKM2 activator inactive, S-ASM inh inactive and IL2 activator inactive.
`NC(=O)c1c(NC(=O)c2c(F)cccc2F)sc2c1CCN(Cc1ccccc1)C2` gave PKM2 activator inactive, S-ASM inh inactive and IL2 activator inactive.
`Cc1ccc2[nH]c(=O)c(C(c3nnnn3C(C)(C)C)N3CCN(C(=O)c4ccco4)CC3)cc2c1` (centres undefined) gave PKM2 activator 25.1µM, S-ASM inh inactive and IL2 activator inactive.
Screening CCOc1ccc(Cc2nnc(SCC(=O)Nc3ccccc3)n(N)c2=O)cc1 returned S-ASM inh inactive and IL2 activator inactive.
Screening C=CCNC(=O)c1ccc(C2SCC(=O)N2Cc2ccccc2)cc1 (centres undefined) returned PKM2 activator inactive, S-ASM inh inactive and IL2 activator inactive.
`O=C(CCN1C(=O)/C(=C/c2ccccc2)SC1=S)Nc1cccnc1` gave S-ASM inh inactive and IL2 activator inactive.
Screening O=C(Cc1ccccc1)Nc1cccc(N2C(=O)C=CC2=O)c1 returned PKM2 activator 2.82µM, S-ASM inh inactive and IL2 activator inactive.
`Cc1cc(=O)n2c3c(sc2n1)C(=O)N(Cc1ccccc1)C3=O` gave PKM2 activator 28µM.
`COc1ccc(NC(=O)CN(C)S(=O)(=O)c2ccc(C)cc2)c([N+](=O)[O-])c1` gave PKM2 activator inactive, S-ASM inh inactive and IL2 activator inconclusive.
`Cn1c(=O)oc2cc(S(=O)(=O)Nc3ccccc3O)ccc21` gave PKM2 activator 14.1µM, S-ASM inh inactive and IL2 activator inactive.
For S=C(c1ccc(-c2ccc(Cl)cc2Cl)o1)N1CCCCC1 the results were PKM2 activator inactive, S-ASM inh inactive and IL2 activator inactive.
Screening CCC(C)(C)n1nnnc1C(c1ccccc1OC)N1CCN(C(=O)c2ccco2)CC1 (centres undefined) returned PKM2 activator inactive, S-ASM inh inactive and IL2 activator inactive.
For Cc1ccc(/C=C2/NC(=O)N(Cc3ccccc3F)C2=O)o1 the results were PKM2 activator 3.5µM, S-ASM inh inactive and IL2 activator inactive.
COc1ccc(CCNC2CC(=O)N(CCc3ccccc3)C2=O)cc1 (centres undefined) was read as PKM2 activator inactive, S-ASM inh inactive and IL2 activator inactive.
Screening CN(C)/C(Cn1cncn1)=C1/N=C(c2c(F)cccc2F)OC1=O returned PKM2 activator 25µM, S-ASM inh inactive and IL2 activator inactive.
CCc1cc(C(=O)OC)c(NC(=O)CC2Nc3cc(C)c(C)cc3NC2=O)s1 (centres undefined) was read as PKM2 activator inactive, S-ASM inh inactive and IL2 activator inconclusive.
Screening Cn1cccc1/C=C1\SC(=O)N(c2ccccc2)C1=O returned PKM2 activator inactive, S-ASM inh inactive and IL2 activator 249.9.
Screening C/C(=C\C(=O)c1ccc(Cl)cc1)Nc1ccc(Br)cc1 returned S-ASM inh inactive and IL2 activator inactive.
Cn1c(=O)n(C)c2cc(S(=O)(=O)Nc3ccccc3)ccc21 was read as PKM2 activator 3.98µM, S-ASM inh inactive and IL2 activator inactive.
Cn1ncc(N=Cc2c(O)ccc3ccccc23)c1C(=O)Nc1cccc(Cl)c1 was read as PKM2 activator inactive, S-ASM inh inactive and IL2 activator 247.0.
For Cc1ccc(/C=C2/NC(=O)N(Cc3ccc(Br)cc3)C2=O)o1 the results were PKM2 activator 1.6µM, S-ASM inh inactive and IL2 activator inactive.
For Cn1cc(/C=C2/SC(=O)N(c3ccccc3)C2=O)c2ccccc21 the results were PKM2 activator inactive, S-ASM inh inactive and IL2 activator inactive.
